Laboratory results taken from PubChem BioAssay (NCI).
The panel holds about 83,000 compounds, 20% with a hit somewhere; the sample as a whole holds those more often.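 Single-dose data. Exposure time 48 hours. Values below 10 considered active.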 Calls of active or inactive are those of the source.

Columns and labels:
Test in all cases: NCI-60 one-dose screen, 48 h (100 = growth as untreated, 0 = no growth, -100 = all killed)
Conditions in all cases: 10 µM unless noted
T-47D breast = test system: T-47D breast
BT-549 breast = test system: BT-549 breast
MDA-MB-435 melanoma = test system: MDA-MB-435 melanoma
MCF7 breast = test system: MCF7 breast
HCT-116 colon = test system: HCT-116 colon
HCC-2998 colon = test system: HCC-2998 colon
KM12 colon = test system: KM12 colon
SW-620 colon = test system: SW-620 colon

Measured: growth

CCN(CC)CCNc1ccc(C)c2sc3cc(C)ccc3c(=O)c12
inactive: T-47D breast 66.5% | BT-549 breast 68.3% | MDA-MB-435 melanoma 37.3% | MCF7 breast 43.7% | HCT-116 colon 23.1% | HCC-2998 colon 66.4% | KM12 colon 60.1%

CN(C)c1ccc(C#Cc2c(F)cccc2Cl)cc1
inactive: T-47D breast 41.8% | BT-549 breast 98.2% | MDA-MB-435 melanoma 99.8% | MCF7 breast 39.5% | HCT-116 colon 84.8% | HCC-2998 colon 76.2% | KM12 colon 85.4%

COc1ccc(-c2cn(-c3cccc(C(=O)/C=C/c4cc(OC)c(OC)c(OC)c4)c3)c(=O)[nH]2)cc1
inactive: BT-549 breast 139%
active: T-47D breast -9.54% | MDA-MB-435 melanoma -9.22% | MCF7 breast -34.5% | HCT-116 colon -91.9% | KM12 colon -62.6%

COc1ccc(Cn2cnc3cc(C(=O)Nc4cccc5ccccc45)ccc32)c(OC)c1
inactive: T-47D breast 59.8% [30 µM] | BT-549 breast 30.8% [30 µM] | MCF7 breast 11.8% [30 µM] | HCT-116 colon 10.3% [30 µM]
active: MDA-MB-435 melanoma -44.5% [30 µM] | HCC-2998 colon 6.79% [30 µM] | KM12 colon 2.44% [30 µM]

O=C1CSC(c2ccccc2Cl)N1c1nnc(Cn2cnnc2)o1 (stereo not drawn)
inactive: T-47D breast 33.3% | BT-549 breast 60.6% | SW-620 colon 39.4% | HCC-2998 colon 35.8% | KM12 colon 50.9%
active: MDA-MB-435 melanoma -45.1% | MCF7 breast -8.09%

CC(=O)Nc1ccc(C(=O)/C=C/c2ccccc2)cc1
active: HCT-116 colon 1.2%
inactive: T-47D breast 74.9% | MDA-MB-435 melanoma 89.1% | SW-620 colon 90.4% | MCF7 breast 24.3% | HCC-2998 colon 88.7% | KM12 colon 22.8%

O=C(NCCN1CCC(O)CC1)c1cc2c(o1)C(=O)c1ccccc1C2=O
active: T-47D breast -44.6% | BT-549 breast -94.4% | MDA-MB-435 melanoma -91.8% | MCF7 breast -69.7% | HCT-116 colon -81.5% | HCC-2998 colon -92.9% | KM12 colon -89.3%

CN(C)c1cnccn1
inactive: T-47D breast 75.9% | BT-549 breast 73% | MDA-MB-435 melanoma 100% | MCF7 breast 87.3% | HCT-116 colon 97.3% | HCC-2998 colon 112% | KM12 colon 103%

Clc1ccc2[nH]c3c(NCCCN4CCOCC4)ncnc3c2c1
inactive: T-47D breast 72.2% | BT-549 breast 77.9% | MDA-MB-435 melanoma 92.8% | MCF7 breast 74.6% | HCT-116 colon 36.3% | HCC-2998 colon 87.4% | KM12 colon 86.5%

CC(C)(C)N1CC(OC(N)=O)C1
inactive: T-47D breast 93.3% | BT-549 breast 94.4% | MDA-MB-435 melanoma 96.5% | SW-620 colon 104% | MCF7 breast 102% | KM12 colon 108%

CC12CC(C#N)CCC1O2 (stereo not drawn)
inactive: T-47D breast 116% | BT-549 breast 111% | MDA-MB-435 melanoma 121% | SW-620 colon 97.3% | MCF7 breast 97.9% | HCC-2998 colon 114% | KM12 colon 113%

NC(N)=N/N=C(/c1ccccc1)c1ccccc1F
active: T-47D breast 3.86% | MDA-MB-435 melanoma -56% | HCT-116 colon -28.7% | HCC-2998 colon 2.85%
inactive: BT-549 breast 70.8% | MCF7 breast 15.9% | KM12 colon 13.8%

COc1ccc(OC)c(/C=C2\COc3ccc(O)c(O)c3C2=O)c1
inactive: T-47D breast 25.2% | BT-549 breast 39% | MDA-MB-435 melanoma 12.1% | MCF7 breast 14.9% | HCC-2998 colon 53.9% | KM12 colon 16.4%
active: HCT-116 colon 3.33%

Cc1nc(Nc2ccc(NC(=S)Nc3ccccc3)cc2)nc2nc(Nc3cccc(Cl)c3)[nH]c(=O)c12
inactive: T-47D breast 89.1% | MDA-MB-435 melanoma 108% | SW-620 colon 98.3% | MCF7 breast 89.8% | HCT-116 colon 94.4% | HCC-2998 colon 114% | KM12 colon 106%

NC(N)=N/N=C/c1ccc(Br)cc1
inactive: SW-620 colon 16.8% | HCC-2998 colon 56.7% | KM12 colon 18.3%
active: T-47D breast -26.9% | MDA-MB-435 melanoma -33.1% | MCF7 breast 4.98% | HCT-116 colon -26.3%

O=C(O)c1ccc(CO)o1
inactive: T-47D breast 105% | MDA-MB-435 melanoma 109% | SW-620 colon 104% | MCF7 breast 84.1% | HCT-116 colon 103% | HCC-2998 colon 111% | KM12 colon 106%

CSc1nc2sc3cc(Cl)ccc3n2c(=N)c1C#N
inactive: T-47D breast 70% | MDA-MB-435 melanoma 96.9% | SW-620 colon 71.7% | MCF7 breast 49% | HCT-116 colon 92.9% | HCC-2998 colon 86.8% | KM12 colon 19.8%

CCOc1ccc(-c2nc3ccc(-c4nc5ccc(N6CCN(C)CC6)cc5[nH]4)cc3[nH]2)cc1OCC
inactive: T-47D breast 15.2% | KM12 colon 43%
active: MDA-MB-435 melanoma -2.53% | SW-620 colon 0.486% | MCF7 breast 7.04% | HCT-116 colon -3.06% | HCC-2998 colon -15.9%

CCn1c(Sc2nnc(Nc3ccccc3)s2)nc2c1c(=O)n(C)c(=O)n2C
inactive: T-47D breast 87.2% | MDA-MB-435 melanoma 103% | SW-620 colon 97.6% | MCF7 breast 98.6% | HCT-116 colon 94.7% | HCC-2998 colon 92.7% | KM12 colon 110%

N#Cc1c(Oc2ccc([N+](=O)[O-])cc2)nc2sc3cc(Cl)ccc3n2c1=N
inactive: T-47D breast 60.2% | MDA-MB-435 melanoma 111% | SW-620 colon 93.1% | MCF7 breast 61.8% | HCT-116 colon 105% | HCC-2998 colon 117% | KM12 colon 47.7%
